Experimental data as given in the supplement of paper PMC12636033.
± gives the standard deviation of the averaged measurements. In all, about 33,000 sequences were measured (“E-score (rank enrichment, -0.5 to 0.5)”: median about -0.0075, highest 2% from about 0.23 on). What follows is part of a selection rich in the highest values, with near analogues and random picks from the rest.

tested on: WT Max(13-93) synthetic (M65Nle); assay: PBM 8-mer E-score (E-score (rank enrichment, -0.5 to 0.5)); higher = stronger preferential binding
Protocol: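 Protein binding microarray (universal PBM chip covering all 10-mers in fixed probe flanks) with chemically synthesized human Max(13-93) bHLH-LZ analogs (not full-length Max) bearing noncanonical residues (hArg, Tha, Aib, Nle at 65) and aromatic Cys staples. Read-out per 8-mer (and its reverse complement): E-score (rank-based enrichment, -0.5 to 0.5) and Z-score of median probe intensity.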

Row | Sequence | PBM 8-mer E-score
1 | GAAAACTC | -0.0313 ± 0.025
2 | AAACACAG | 0.153 ± 0.053
3 | ATGTAACG | 0.0739 ± 0.012
4 | ATGGTAAT | 0.24 ± 0.019
5 | GTACGCAA | -0.00199 ± 0.077
6 | ACATTTTA | 0.297 ± 0.048
7 | CGCTTCTA | -0.0256 ± 0.055
8 | AAAGGTGT | 0.103 ± 0.015
9 | CATGTGGC | 0.3003 ± 0.0019
10 | ATTTATAC | 0.188 ± 0.078
11 | AAGATACT | 0.0763 ± 0.011
12 | CCTACACG | -0.0643 ± 0.072
13 | ACAGCGTC | 0.0682 ± 0.028
14 | AAATGTTG | -0.0126 ± 0.086
15 | ACCTAATG | 0.00028 ± 0.0032
16 | GCGTGCCA | -0.0642 ± 0.045
17 | CTGCATAA | 0.0963 ± 0.024
18 | GGGGACAC | -0.27 ± 0.018
19 | TAACATAA | 0.244 ± 0.0065
20 | AACCATTA | 0.318 ± 0.052
21 | ATAGCGAG | -0.0262 ± 0.05
22 | GATGTGAC | -0.231 ± 0.026
23 | TAAGCTTA | 0.152 ± 0.0028
24 | GATCCAGC | -0.241 ± 0.017
25 | ACTAAAAT | 0.073 ± 0.087
26 | GAAACGGC | 0.0668 ± 0.011

Row | Sequence | PBM 8-mer E-score
27 | GGTGTTTA | -0.0165 ± 0.02
28 | CCTTCGAA | 0.0583 ± 0.015
29 | ACCATGTC | 0.0659 ± 0.016
30 | AGAGCACA | -0.0234 ± 0.086
31 | CGTGTGCC | 0.146 ± 0.14
32 | CAATGGTA | 0.15 ± 0.041
33 | ATGATGTA | 0.197 ± 0.047
34 | AATATGAC | 0.201 ± 0.057
35 | GAAAGTAA | 0.267 ± 0.032
36 | ACGCATTC | -0.0561 ± 0.13
37 | AACGTAAA | 0.198 ± 0.065
38 | CCGTGCTC | -0.0456 ± 0.034
39 | CGCGCAAG | -0.09 ± 0.021
40 | CTGATCCA | 0.0725 ± 0.042
41 | AATACAAT | 0.0116 ± 0.074
42 | CAGGGTAC | -0.008 ± 0.013
43 | AGAGAGCG | -0.102 ± 0.039
44 | CTTTCTAA | 0.0817 ± 0.047
45 | AGATGTTC | -0.10933 ± 4.9e-05
46 | AAATGTGG | 0.245 ± 0.048
47 | CATGTGAC | 0.3772 ± 0.0032
48 | GCATATGC | 0.245 ± 0.008
49 | AACGTGTG | 0.178 ± 0.016
50 | ATTATTAA | 0.172 ± 0.066
51 | GCGTGTCA | 0.223 ± 0.019
52 | GCGTGCTA | 0.197 ± 0.0073

Row | Sequence | PBM 8-mer E-score
53 | AAGTCCGG | -0.0703 ± 0.083
54 | CTTTTTGC | 0.046 ± 0.063
55 | CTACACGA | -0.00142 ± 0.052
56 | AACCACTT | 0.109 ± 0.14
57 | CATTCATA | 0.243 ± 0.071
58 | AGCACGTG | 0.4878 ± 0.00074
59 | CATGCAGG | 0.0755 ± 0.026
60 | ACGTGAAC | 0.0244 ± 0.025
61 | GCGTGCAC | 0.215 ± 0.033
62 | AGGTTTAA | 0.0368 ± 0.0029
63 | CCCTTCTA | 0.2 ± 0.016
64 | CCGAGCGG | -0.0233 ± 0.11
65 | CTATTTAA | 0.0374 ± 0.0014
66 | ATACGCAG | -0.0132 ± 0.082
67 | CGCTGGCC | -0.289 ± 0.025
68 | GCGTGCCC | -0.0787 ± 0.13
69 | CGTGCTAC | 0.2 ± 0.061
70 | AGTCTGGC | -0.226 ± 0.12
71 | CATAACAA | 0.251 ± 0.042
72 | AAACTACT | 0.232 ± 0.034
73 | AAACGTGT | 0.166 ± 0.05
74 | ATGTTATG | 0.251 ± 0.084
75 | GTAACACA | 0.238 ± 0.024
76 | GAATATAA | 0.179 ± 0.022
77 | GATGTGCC | -0.0199 ± 0.084
78 | ATGCGCAT | 0.285 ± 0.06

Row | Sequence | PBM 8-mer E-score
79 | AGTAGACC | -0.143 ± 0.07
80 | GCATGTAA | 0.239 ± 0.0044
81 | AACATAAC | 0.247 ± 0.07
82 | ATTCGATA | 0.0933 ± 0.11
83 | GACGTGAC | -0.0117 ± 0.088
84 | CAGCATGC | 0.237 ± 0.04
85 | ACAACGTG | 0.255 ± 0.089
86 | AACGCAAA | -0.144 ± 0.021
87 | AGGTGTGG | 0.0754 ± 0.09
88 | ATAAATAA | 0.157 ± 0.031
89 | ATGCTTAA | 0.189 ± 0.046
90 | CCCTATCA | 0.0698 ± 0.034
91 | ACATGAGA | 0.146 ± 0.056
92 | AGGGGAAT | 0.0772 ± 0.04
93 | ACTCGGTG | -0.111 ± 0.026
94 | AAATTATA | 0.237 ± 0.0041
95 | AGTATAAT | 0.259 ± 0.07
96 | AGGTGTCC | -0.128 ± 0.054
97 | ATTTCCTA | 0.135 ± 0.027
98 | CACGCGCA | 0.149 ± 0.079
99 | AACGAGCG | -0.0104 ± 0.028
100 | ACCTGGGC | -0.318 ± 0.086
101 | GTAGCACA | -0.0865 ± 0.011
102 | TAACTATA | 0.259 ± 0.13
103 | ATCATCAT | 0.245 ± 0.026
104 | TGCCACAA | -0.0153 ± 0.13

Row | Sequence | PBM 8-mer E-score
105 | CACGTGTA | 0.4825 ± 0.0012
106 | ACACAGAC | 0.00286 ± 0.095
107 | GCCCGAGC | 0.035 ± 0.06
108 | CGCACGCG | 0.167 ± 0.051
109 | ATATGACC | -0.0408 ± 0.015
110 | ACGTGCTG | 0.212 ± 0.025
111 | AACGTGGT | 0.282 ± 0.0092
112 | GCTGCAGA | -0.00761 ± 0.073
113 | CGTGCACA | 0.176 ± 0.0077
114 | TAAAAACA | 0.25 ± 0.0036
115 | CATCATTA | 0.238 ± 0.034
116 | TCACACGA | 0.0202 ± 0.039
117 | AGGTGACT | -0.0287 ± 0.06
118 | TCGTGCAA | 0.131 ± 0.057
119 | GAATGTGA | 0.0246 ± 0.0085
120 | AAGTTAAC | 0.18 ± 0.0042
121 | GTGATTAA | 0.296 ± 0.066
122 | AGCCGGAC | -0.207 ± 0.036
123 | AAGCTCAT | -0.131 ± 0.098
124 | GAAATACA | -0.0415 ± 0.044
125 | ACGCATGC | 0.281 ± 0.04
126 | TGCTACCA | 0.081 ± 0.0046
127 | CATATAAG | 0.21 ± 0.012
128 | AGAATAAA | 0.262 ± 0.034
129 | GACAATTA | -0.0274 ± 0.019
130 | ATGTAACA | 0.239 ± 0.027

Row | Sequence | PBM 8-mer E-score
131 | TATAATAA | 0.2203 ± 0.00023
132 | TTAGCGAA | -0.0471 ± 0.069
133 | ACTAGACT | 0.0207 ± 0.063
134 | CCGTGTTA | 0.145 ± 0.056
135 | ACATGTAA | 0.317 ± 0.0085
136 | ATGATAAC | 0.206 ± 0.023
137 | ATCAGGTG | 0.0403 ± 0.029
138 | GCCTCCCA | -0.155 ± 0.12
139 | CAAGAATA | 0.13 ± 0.035
140 | ATAATTTC | 0.0565 ± 0.03
141 | CTGACCAA | -0.00243 ± 0.0086
142 | CCGTTTCG | -0.0232 ± 0.051
143 | CAAAAGGC | -0.00832 ± 0.029
144 | CAGCATAG | -0.0673 ± 0.062
145 | AAGACGGA | -0.127 ± 0.033
146 | AGCAAGCC | -0.152 ± 0.033
147 | ACGTGAAG | 0.0785 ± 0.02
148 | ATCACATA | 0.175 ± 0.13
149 | CGTGTATC | 0.149 ± 0.028
150 | ACGCCAAC | -0.125 ± 0.04
151 | CGCTGCAA | -0.0409 ± 0.02
152 | CTCATAGC | -0.112 ± 0.12
153 | ACAATGTA | 0.239 ± 0.034
154 | AAAAGGGG | 0.0924 ± 0.053
155 | AGGCCCAA | -0.118 ± 0.037
156 | CTATGATA | -0.00697 ± 0.0076

Row | Sequence | PBM 8-mer E-score
157 | ATATATAG | 0.182 ± 0.041
158 | AGGAGATA | 0.0677 ± 0.065
159 | AAACATAC | 0.233 ± 0.027
160 | CATGTGCG | 0.296 ± 0.028
161 | CCCCCGTC | -0.0979 ± 0.09
162 | AGCCCCCC | -0.14 ± 0.14
163 | ATGCCGCC | -0.15 ± 0.1
164 | CATTTTCA | 0.063 ± 0.11
165 | CAAAATGC | 0.0988 ± 0.086
166 | CAGCGAGA | -0.174 ± 0.013
167 | CTAATCAG | 0.027 ± 0.0044
168 | ATTGCATG | 0.163 ± 0.15
169 | ATATATAA | 0.246 ± 0.086
170 | CCATGATC | -0.0246 ± 0.092
171 | ACATATGG | 0.155 ± 0.071
172 | ACATGAAC | 0.0506 ± 0.02
173 | ACCACGCA | 0.104 ± 0.042
174 | AAAGCATA | 0.211 ± 0.026
175 | TGAATAAA | 0.305 ± 0.013
176 | GCGGTGAC | -0.146 ± 0.14
